# Assay results from the OligoGym collection.
# Biological target: PEX11G
# Assay: pooled miR-30 sensor sort-seq; sequence = guide strand
# Conditions: shRNA
# Further: reference of the scale not given here.
row,Sequence,sensor-assay potency score (higher = more potent)
1,TAGACAAACATGGCCAGGTCAT,-0.9
2,TTAGTGTAGACAAACATGGCCA,-0.26
3,TTCCCTAGGACGGAGACACAGC,-1.05
4,TGGACACCACCAACAGACGTGT,-1.09

# Biological target: PFKFB4
# Assay: as above
# Conditions: shRNA
row,Sequence,sensor-assay potency score (higher = more potent)
1,TTTCCTTTCACATTGTAGGGTT,0.667
2,TTCACTGTGAGAGCAGGCCTGA,-0.707
3,TCAAGTGACTCTTAGCAGCAGG,-0.462
4,TTTTGGTCACTGATGAACTGGG,-0.438
5,TTAAAGATGGTCGCTCTCCGTT,-0.54
6,TAGGTCTTGACCACGTCCCGGC,-0.311
7,TCATCTAGCGACTCGTAGGAGT,-0.615
8,TATCGAGTCAGCTTCTTGGAGA,-0.636
9,TTGATATAGGACAGGTCCCTAT,-1.32
10,TTTCACACTTCACAAAGCCAAC,-1.28
11,TTTGTAGGTCTTGACCACGTCC,-0.178
12,TAGACTCTTGGCAAACTCCCTG,0.333

# Biological target: PGBD3
# Assay: as above
# Conditions: shRNA
row,Sequence,sensor-assay potency score (higher = more potent)
1,AACTTTGTCAATGTGATCCTTT,0.355
2,TTTCTTTAAAGCTACATCTGAT,-0.534
3,TTTTCTTTAAAGCTACATCTGA,-0.486
4,TGCATTGTCAGCAACATGCAAA,-1.12
5,TTTGGTGGTGCTGTAACTCTAC,0.653
6,TTGTGTTCTTATGACATTCAGC,-0.605
7,TAAACGTAGATGGAACTTCATC,-1.36
8,TTCATTTGGAACAAATTTCATG,-0.714
9,TACGCTTCTGAGGTCTTCCTTT,-0.455
10,TAAAGCTACATCTGATTCCAGT,-0.329
11,TTTGGAACAAATTTCATGCATC,-0.293
12,TTCATCAGGAGAGTCATCTTTA,0.38

# Biological target: PGD
# Assay: as above
# Conditions: shRNA
row,Sequence,sensor-assay potency score (higher = more potent)
1,TTGAGGTCTCGGCACCGTCTTG,-1.68
2,TTGAGCGTAAGAGATGATCTTG,0.0723
3,TTCAGAGATGATAAGCACCGAG,-0.0452
4,TGACTTAAAGAAGTCGTCCAGT,-0.436
5,TCAACTTTGGAGACAGTCCTAT,-0.343
6,TTTCCTAGGAATACACTTCTAA,0.166
7,TTGGTGTGGATAAACTGCCCTG,-0.35
8,TTTCTTATCACCATCAAACTGG,-0.51
9,TAGGAATACACTTCTAATGATG,-1.08
10,TAGGAGGTTCTGAAGTTCCGGG,-0.239
